The panel holds about 83,000 compounds, 20% with a hit somewhere; the sample as a whole holds those more often.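 Activity criterion: percent growth below 10, measured after cells in 96-well plates were exposed to a single compound concentration for 48 hours.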 Unmarked numbers belong to inactive results. Activity calls are given as the source filed them.
System: OVCAR-8 ovarian
Assay: NCI-60 one-dose screen, 48 h (100 = growth as untreated, 0 = no growth, -100 = all killed)
Conditions: 10 µM unless noted

| SMILES | growth |
| --- | --- |
| O=c1oc2ccc(Br)cc2c(=O)n1-c1ccc(Br)cc1F | 12.3% |
| NCCNc1nc2ccccc2c2c(=O)c3cc(F)cc(Cl)c3sc12 | -49.2% (active) |
| CCCN1CCN(c2ccc3nc(-c4ccc5nc(-c6cc(OC)ccc6OC)[nH]c5c4)[nH]c3c2)CC1 | 106% |
| Cc1ccc(C2CC(c3ccc(Nc4nc(NCCO)nc(Nc5ccc(Cl)cc5)n4)cc3)=NN2c2cc(Cl)cc(Cl)c2)cc1 (stereo not drawn) | 97.4% |

System: OVCAR-5 ovarian
Assay: as above
Conditions: 10 µM unless noted

| SMILES | growth |
| --- | --- |
| C=C1C(=O)O[C@H]2[C@H]1CC/C(COC(=O)/C=C\C(=O)O)=C\CC[C@@]1(C)O[C@@H]21 | 93.8% |
| CCCCC1CCc2cccc3c(SCC(=O)N(C)c4ccc(Cl)cc4)cc[n+]1c23 (stereo not drawn) | 116% |
| O=C(c1nc2ccccc2[nH]1)C1C(c2cccc([N+](=O)[O-])c2)C2CC3CCCCC3N2[C@@]12C(=O)Nc1cc(Cl)ccc12 (stereo partly drawn) | 32% |
| O=C1/C(=C/c2ccc(O)cc2)COc2ccc(O)cc21 | 104% |
| O=C1/C(=C/c2ccc(O)cc2)COc2ccc(O)c(O)c21 | 43.7% |
| COc1cc2nc(NC3CCCC3)nc(NC3CCN(C(C)C)CC3)c2cc1OC | 107% |
| Cc1ccccc1CNC(=O)C1CN(c2ccc(Cl)cc2)N(c2ccc(Cl)cc2)C1=O (stereo not drawn) | 91.8% |
| COc1cc(C2CC(c3ccc(Nc4nc(NCCO)nc(N5CCOCC5)n4)cc3)=NN2c2cc(Cl)cc(Cl)c2)cc(OC)c1OC (stereo not drawn) | 74.4% |
| O=C(c1nc2ccccc2[nH]1)C1C(c2ccc([N+](=O)[O-])cc2)C2CC3CCCCC3N2[C@@]12C(=O)Nc1cc(Cl)ccc12 (stereo partly drawn) | 46.3% |
| O=C(Cn1cc(COc2ncnc3c2cnn3-c2ccccc2)nn1)Nc1cccc2ccccc12 | 98.4% |
| CN1C(=O)N(C)C2Nn3c(s/c(=C\c4ccc(Cl)cc4Cl)c3=O)=NC21 (stereo not drawn) | 63.5% |
| O=Cc1cc2ccccc2nc1Nc1nccs1 | 85.6% |
| O=C1/C(=C/c2cccc(O)c2)COc2ccc(O)cc21 | 105% |
| COc1cc2nc(NC3CCC3)nc(NC3CCN(C(C)C)CC3)c2cc1OC | 97.2% |
| O=C(c1nc2ccccc2[nH]1)C1[C@@H](c2cccc(O)c2)C2CC3CCCCC3N2[C@@]12C(=O)Nc1cc(Cl)ccc12 (stereo partly drawn) | 69.3% |
| CCN1C(=O)N(c2ccccc2)C2NN=c3s/c(=C4\C(=O)N(C(C)C)c5ccccc54)c(=O)n3C21 (stereo not drawn) | 45.3% |
| Cc1sc2ncn(CC(=O)Nc3ccc(S(N)(=O)=O)cc3)c(=O)c2c1C | 99.2% |
| COC(=O)c1c2c(c(C)[n+]([O-])c1C)C(=O)C(NCc1ccc(F)c(F)c1)=CC2=O | 41.4% |
| CNCCNc1nc2ccccc2c2c(=O)c3cccc(OC)c3sc12 | 47.3% |
| CNCCNc1nc2ccccc2c2c(=O)c3cccc(C)c3sc12 | 55.3% |

| SMILES | growth |
| --- | --- |
| COc1cc(/C=C2\Oc3cc(OCCCN4CCCC4)ccc3C2=O)cc(OC)c1 | 89.4% |
| COC(=O)[C@H](NC(=O)C1(C)CCC[C@]2(C)[C@H]3C[C@H]4C(C(C)C)=C[C@]3(CC[C@@H]12)[C@@H]1C(=O)CCC(=O)[C@@H]14)C(C)C (stereo partly drawn) | 98.7% |
| COc1cc(/C=C2\CN(C)C/C(=C\c3cc(CN4CCCCC4)c(O)c(OC)c3)C2=O)cc(CN2CCCCC2)c1O | 38.8% |
| O=S(=O)(Nc1ncccn1)c1ccc(NC2Nc3nc4ccccc4nc3S2)cc1 (stereo not drawn) | 96.4% |
| O=C1CCC(N2C(=O)c3cccc(NCCCCCCOc4ccc(Nc5nccc(Nc6ccccc6)n5)cc4)c3C2=O)C(=O)N1 (stereo not drawn) | 109% |
| Cc1c(-c2csc(-n3nc(C(F)(F)F)cc3C(F)(F)F)n2)no[n+]1[O-] | 99.2% |
| O=C(NCc1ccccc1)C1CN(c2ccc(Cl)cc2)N(c2ccc(Cl)cc2)C1=O (stereo not drawn) | 95.2% |
| c1ccc2c(c1)oc1cc3sccc3nc12 | 109% |
| CCCCC1COc2cccc3c2N1C=C/C3=C\C(=O)N(C)c1ccccc1 (stereo not drawn) | 83.9% |
| COc1cc(/C=C/C(=O)c2ccc(Nc3nc(NCCO)nc(N4CCOCC4)n3)cc2)cc(OC)c1OC | 34% |
| Cc1cccc2c(=O)c3c(sc12)c(NCCCNCCO)nc1ccccc13 | 74.4% |
| COc1cc(/C=C2\CN(C)C/C(=C\c3cc(CN4CCCC4)c(O)c(OC)c3)C2=O)cc(CN2CCCC2)c1O | 94.5% |
| O=C(/C=C/c1ccc(C(F)(F)F)cc1)c1ccc(Nc2nc(NCCO)nc(N3CCOCC3)n2)cc1 | 68.6% |
| NCCOc1ccccc1/C=C1\c2ccccc2-c2ccc([N+](=O)[O-])cc21 | 22.3% |
| O=C(/C=C/c1ccc(F)cc1)c1ccc(Nc2nc(NCCO)nc(Nc3ccc(Cl)cc3)n2)cc1 | 96.8% |
| O=c1oc2ccc(Br)cc2c(=O)n1-c1ccc(Br)cc1F | 18.8% |
| NCCNc1nc2ccccc2c2c(=O)c3cc(F)cc(Cl)c3sc12 | -81.6% (active) |
| CCCN1CCN(c2ccc3nc(-c4ccc5nc(-c6cc(OC)ccc6OC)[nH]c5c4)[nH]c3c2)CC1 | 113% |
| Cc1ccc(C2CC(c3ccc(Nc4nc(NCCO)nc(Nc5ccc(Cl)cc5)n4)cc3)=NN2c2cc(Cl)cc(Cl)c2)cc1 (stereo not drawn) | 94.2% |

— PubChem BioAssay (NCI)
